High-throughput results from PubChem.
GPR151 activ – human GPR151 activation | activation, % at 11.2 µM | Q8TDV0 | PathHunter beta-arrestin GPR151 cells, luminescence | hit rate 1% among 650,000; in the data active means activation above about 4.9%;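 further: 0% = median of compound wells and 100% = cells with positive control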
FBW7 activator – human FBW7 E3 ligase activation, primary screen. AlphaScreen FBW7–phospho-cyclin E peptide binding, activator screen. normalized activity (activation), % at 26.1 µM. hit rate 0.13% among 650,000. AID 1259310; in the data active means normalized activity above about 1.9%;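 further: purified mutant Fbw7 with reduced substrate affinity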
TEAD-YAP inh – TEAD-YAP interaction inhibition; AID 1259422; inhibition, % at 9.12 µM; HEK-TIYL cells, TEAD-Gal4/YAP UAS-luciferase luminescence; hit rate 1.4% among 640,000; in the data active means inhibition above about 32%;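 further: 0% = median of test compound wells and 100% = reference inhibitor wells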
MITF primary – blocks human microphthalmia-associated transcription factor. hit rate 0.91% among 650,000. AID 1259374. AlphaScreen MITF homodimerization, bead proximity signal. inhibition, % at 2.6 µM; in the data active means inhibition above about 50%;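 further: 0% = vehicle wells with protein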
Target sequence (O75030 whole entry, looked up): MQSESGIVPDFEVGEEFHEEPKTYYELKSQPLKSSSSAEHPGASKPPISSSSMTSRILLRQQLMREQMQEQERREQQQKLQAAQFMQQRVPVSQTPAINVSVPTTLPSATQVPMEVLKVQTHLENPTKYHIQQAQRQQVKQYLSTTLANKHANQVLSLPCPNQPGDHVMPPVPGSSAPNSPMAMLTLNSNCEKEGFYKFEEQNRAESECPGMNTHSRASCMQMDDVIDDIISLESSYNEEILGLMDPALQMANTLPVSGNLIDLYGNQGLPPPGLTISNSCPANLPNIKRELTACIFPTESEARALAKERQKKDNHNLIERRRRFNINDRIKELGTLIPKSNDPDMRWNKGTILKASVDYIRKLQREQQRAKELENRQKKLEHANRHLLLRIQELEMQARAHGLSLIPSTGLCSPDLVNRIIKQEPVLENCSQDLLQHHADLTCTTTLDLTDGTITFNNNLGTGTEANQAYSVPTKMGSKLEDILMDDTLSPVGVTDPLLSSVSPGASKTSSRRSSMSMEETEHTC
Active calls of the source: *. Compounds with a hit are over-represented: about 3.5% of the library has one in this group of screens.

SMILES	GPR151 activ	FBW7 activator	TEAD-YAP inh	MITF primary
O=C(Nc1ccc(Br)cc1)c1cnn2ccccc12	-3	0	32*	6
O=C(/C=C\Nc1ccccc1[N+](=O)[O-])c1ccc(F)cc1	-1	0	43*	10
CCCc1cc(-c2onc(C)c2-c2ccc3c(c2)OCCCO3)c(O)cc1OC	-1	0	-23	-15
CC1C(=O)NN=C1C(=O)N/N=C/c1cccs1 (stereo not given)	-3	0	32*	5
O=[N+]([O-])c1ccccc1CN1CCC(O)CC1	1	0	-9	21
Cc1c2cn[nH]c(=O)c2c(C)n1Cc1cccc(Cl)c1	1	0	-7	17
O=C(O)c1ccc(-c2cnc3ccc(NC4CCC(O)CC4)nn23)cc1 (stereo not given)	0	0	0	-10
CC1CN(C(=O)CCC(=O)NCc2ccccc2Br)c2ccccc2O1 (stereo not given)	3	0	-1	3
NNC(=O)/C(=C/c1ccc([N+](=O)[O-])cc1)NC(=O)c1ccco1	0	0	50*	-1
O=C(COc1cccc(N2C(=O)C3C4C=CC(C5CC45)C3C2=O)c1)c1ccc(Cl)cc1 (stereo not given)	1	0	39*	-1
Cc1ccc(S(=O)(=O)Nc2cccc(C(=O)NCc3cccnc3)c2)cc1	0	0	58*	17
CCc1cccc2c1N=C/C2=C\c1c(O)n(Cc2ccccc2)c(=O)[nH]c1=O	-2	-1	-9	3
CC[n+]1c(/C=C/c2ccc(N(C)C)cc2)sc2cc(C)ccc21	-1	0	89*	23
CC1CCCN(C(=O)Cn2nc(Cc3cccnc3)c3ccccc3c2=O)C1 (stereo not given)	0	0	3	3
Cc1ccccc1NC(=O)CCCC(=O)OCC(Cl)=C(Cl)Cl	0	0	10	18
Cc1ccccc1CC(=O)N1CCC[C@@H]2CN(Cc3cccs3)CC[C@H]21	-1	0	-3	6
COc1ccc(-c2ccc3c(N)c(C(=O)NCc4ccco4)sc3n2)cc1	-1	0	33*	-3
CC1=C(C(=O)OCc2ccc3c(c2)OCO3)C(c2ccc([N+](=O)[O-])cc2)NC(=O)N1 (stereo not given)	0	0	76*	4
CCc1ccc(-n2c(=S)sc3c(=O)n(-c4ccc(F)cc4)c(SCc4ccc(Cl)cc4)nc32)cc1	0	0	0	4
O=C(NCCO)C(=O)NCC1OCCCN1S(=O)(=O)c1ccc(Cl)cc1 (stereo not given)	1	0	-2	-1
COc1cc(-c2cnc3ccc(NCCCO)nn23)ccc1O	0	0	75*	8
COc1cccc(NC(=O)c2ccc(N3CCCCC3)c([N+](=O)[O-])c2)c1	1	0	-46	2
CC(C)(C)OC(=O)N1CCC[C@H](Nc2ccnc(Cl)n2)C1	1	0	-41	3
Cc1ccc(-c2cnn3c(NCc4cccs4)ccnc23)cc1	0	0	-67	11
Oc1ccc(-c2cn3ccsc3n2)cc1	-2	0	73*	12
SMILES	GPR151 activ	FBW7 activator	TEAD-YAP inh	MITF primary
C(=N\N1CCN(Cc2cccc3ccccc23)CC1)/c1ccncc1	-1	0	-15	14
CCCCN1/C(=C/c2ccc3ccccc3[n+]2CC)Sc2ccccc21	4	-1	92*	5
CCC1=NN2C(=N)/C(=C/c3cc(Br)c(OCCOc4ccc(Br)cc4)c(OC)c3)C(=O)N=C2S1	2	0	-16	2
CC(C)COCc1ccc(O)c2ncccc12	0	-2	22	59*
COc1ccc(/C=C2/C(=O)ON=C2c2ccccc2)cc1OC	2	-1	-26	65*
CC(=N/O)/C(C)=N\NC(=O)c1ccccn1	-5	0	45*	4
CCOC(=O)C1=C(O)/C(=C/c2ccccc2)SC1=Nc1ccccc1	-1	0	-3	21
CCn1c(Cc2ccccc2)nnc1SCC(=O)NC(C)(C)C	2	0	-17	-2
COC(=O)C(C)N1C(=O)S/C(=C/c2ccc(Br)s2)C1=O (stereo not given)	-1	0	-7	-6
c1cc(-n2cnc3c(Nc4ccc(N5CCOCC5)cc4)nc(NCCN4CCOCC4)nc32)cs1	0	0	45*	3
COc1ccc(N2C(SC)=NC(=Nc3ccc(C)cc3)C23CCC(C(C)(C)C)CC3)cc1 (stereo not given)	0	0	2	13
Cc1ccc(NC(=O)CN2c3ccccc3CC2C)c([N+](=O)[O-])c1 (stereo not given)	-2	0	-7	8
